# Many of the other results were omitted from the sample, so the strongest signals are more common in it than they were.
# B1: TbCVNHOa (Tuber borchii), Q5MK11 (protein)
# chain: GSHIGPYMSYADSSRNAVLTNGGRTLRAECRNADGNWVTSELDLDTCIGNPNGFLGWGMQNFSHSSEDIKLEEGGRKLTCRPKTVDGGFRERQGIDLNRIQNVNGRLVFQ
# How the values were obtained:
# Test in all cases: glycan array binding signal (z-score within array); higher = stronger binding
# Conditions in all cases: glycan notation: IUPAC condensed, linker removed
# [1] = target: Fuc(a1-2)Gal
# Procedure, shortened: (§1)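 Negative Z-scores can be read as non-binding. The Z-score is calculated within each array and then averaged across arrays of one protein sequence at different concentrations or buffers and across linkers. Arrays, 3228 in all, were curated from the Consortium for Functional Glycomics database and kept only where the protein sequence was available.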
# [2] = target: Fuc(a1-2)Gal(b1-3)GalNAc(b1-3)Gal(b1-4)Glc
# Procedure, shortened: as §1
# [3] = target: Gal(b1-3)GalNAc(b1-3)Gal(b1-4)Glc
# Procedure, shortened: as §1
# [4] = target: Gal(b1-3)GalNAc(b1-4)Gal(b1-4)Glc
# Procedure, shortened: as §1
# [5] = target: Gal(b1-4)Glc
# Procedure, shortened: as §1
# [6] = target: Gal(b1-4)GlcNAc
# Procedure, shortened: as §1
# [7] = target: Gal(b1-4)GlcNAc(b1-3)Gal(b1-4)Glc
# Procedure, shortened: as §1
# [8] = target: Gal(b1-4)GlcNAc(b1-3)Gal(b1-4)GlcNAc(b1-3)Gal(b1-4)GlcNAc
# Procedure, shortened: as §1
# [9] = target: GalNAc(b1-4)GlcNAc
# Procedure, shortened: as §1
# [10] = target: GlcNAc(a1-3)Gal(b1-4)GlcNAc
# Procedure, shortened: as §1
# [11] = target: GlcNAc(a1-6)Gal(b1-4)GlcNAc
# Procedure, shortened: as §1
# [12] = target: GlcNAc(b1-3)Gal
# Procedure, shortened: as §1
# [13] = target: GlcNAc(b1-3)Gal(b1-3)GalNAc
# Procedure, shortened: as §1
# [14] = target: GlcNAc(b1-6)Gal(b1-4)GlcNAc
# Procedure, shortened: as §1
# [15] = target: Man(a1-2)Man(a1-2)Man(a1-3)Man
# Procedure, shortened: as §1
# [16] = target: Neu5Gc(a2-3)Gal(b1-4)GlcNAc
# Procedure, shortened: as §1
binder,measurement,setting,value
B1,glycan array binding signal (z-score),[1],-0.262
same,glycan array binding signal (z-score),[2],3.46
same,glycan array binding signal (z-score),[3],5.6
same,glycan array binding signal (z-score),[4],-0.271
same,glycan array binding signal (z-score),[5],-0.264
same,glycan array binding signal (z-score),[6],-0.238
same,glycan array binding signal (z-score),[7],2.73
same,glycan array binding signal (z-score),[8],-0.058
same,glycan array binding signal (z-score),[9],-0.239
same,glycan array binding signal (z-score),[10],-0.293
same,glycan array binding signal (z-score),[11],-0.292
same,glycan array binding signal (z-score),[12],-0.283
same,glycan array binding signal (z-score),[13],-0.222
same,glycan array binding signal (z-score),[14],-0.247
same,glycan array binding signal (z-score),[15],3.86
same,glycan array binding signal (z-score),[16],-0.209

# — the supplement of paper PMC8728848
